Measurements published in PubChem BioAssay (EPA / NIEHS).
Values joined by “and” are separate entries in the source; they are usually repeats but may differ in a detail not shown here. Equal entries are not always repeated. Records with an inconclusive call do not appear. The source holds several records for some structures; these can differ, active in one and inactive in another. Active and inactive are the calls of the source. How the source made its calls, unless noted: active means hit-call score of the fitted dose curve at least 0.9, where 1 is the maximum; inactive means score below 0.9.

Assays:
[1] = ATG_PXRE_CIS: Attagene CIS-FACTORIAL HepG2 Assay for human Pregnane X Receptor Element (PXRE) (AID 2282957); settings: HepG2 Attagene CIS-FACTORIAL PXRE reporter, mRNA; actives raise or lower the signal
How it was run: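 Read-out: fluorescence of reporter-specific RT-PCR products resolved by capillary electrophoresis, fitted bidirectionally relative to DMSO. Human HepG2 liver cells carried transfected cis-promoter reporter units and were exposed to chemicals for 24 h.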

[2] = ATG_PPRE_CIS: Attagene CIS-FACTORIAL HepG2 Assay for human Peroxisome Proliferator-activated Response Element (PPRE) (AID 2282958); settings: HepG2 PPRE cis-element reporter, Attagene transcription factor profiling; actives raise or lower the signal
How it was run: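 Cells are first transfected transiently with the multiplexed reporter library, then dosed for 24 h. Total RNA is reverse-transcribed, amplified, fluorescently end-labeled and HpaI-cut before capillary electrophoresis; activity is fitted bidirectionally against DMSO controls.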

[3] = ATG_RORE_CIS: Attagene CIS-FACTORIAL HepG2 Assay for human RAR-related Orphan Receptor Element (RORE) (AID 2282959); settings: HepG2 Attagene cis-factorial RORE reporter, mRNA; actives raise or lower the signal
How it was run: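 Cells were HepG2 carrying transfected cis-regulated reporter constructs, dosed for 24 hours. Total RNA was reverse-transcribed and reporter cDNA amplified, fluorescently labeled and sized by capillary electrophoresis. Activity was fitted bidirectionally relative to DMSO.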

[4] = ATG_Sox_CIS: Attagene CIS-FACTORIAL HepG2 Assay for human SRY-box transcription factor (SOX) (AID 2282960); settings: HepG2 Attagene cis-factorial SOX reporter, mRNA; actives raise or lower the signal
How it was run: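 Transient MRTU transfection of HepG2; 24 h compound incubation; TriZol RNA, oligo(dT) RT, PCR, 6-FAM primer extension, HpaI cut, CE. Bidirectional fit, DMSO = baseline.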

[5] = biological target: Transcription factor Sp1 (Homo sapiens) (UniProt P08047); test: ATG_Sp1_CIS: Attagene CIS-FACTORIAL HepG2 Assay for human Specificity Protein 1 (Sp1) (AID 2282961); settings: HepG2 Sp1 cis-reporter transcription, actives raise or lower the signal
How it was run: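 Endogenous Sp1 activity was gauged in human liver HepG2 cells bearing transfected reporter units under a cis-regulating promoter. After 24 h dosing, reporter mRNA was quantified by RT-PCR with capillary electrophoresis, and activity fitted bidirectionally versus DMSO.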

[6] = ATG_SREBP_CIS: Attagene CIS-FACTORIAL HepG2 Assay for human Sterol Regulatory Element Binding (SREBP) (AID 2282962); settings: HepG2 Attagene cis-factorial SREBP reporter, mRNA; actives raise or lower the signal
How it was run: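 In this cis-format assay, HepG2 liver cells express reporters controlled by promoter elements responsive to native transcription factors. Exposure lasts 24 h; reporter mRNA fluorescence from capillary electrophoresis gives the signal, fitted bidirectionally against DMSO.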

[7] = biological target: Signal transducer and activator of transcription 3 (Homo sapiens) (UniProt P40763); test: ATG_STAT3_CIS: Attagene CIS-FACTORIAL HepG2 Assay for human Signal Transducer and Activator of Transcription 3 (STAT3) (AID 2282963); settings: HepG2, Attagene cis-factorial STAT3 reporter transcription; actives raise or lower the signal
How it was run: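 Cis-factorial format: endogenous transcription factors in HepG2 drive transfected reporter units. After 24 h treatment, reporter RNA was reverse-transcribed, amplified, FAM-labelled and HpaI-digested before CE analysis; activity scored in both directions against DMSO.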

[8] = ATG_TA_CIS: Attagene CIS-FACTORIAL HepG2 Assay for human TA Basal Promoter (AID 2282964); settings: HepG2 Attagene CIS-factorial TA basal promoter reporter; actives raise or lower the signal
How it was run: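 HepG2 cells transiently transfected with multiplexed cis-promoter reporter units, dosed 24 h. Reporter mRNA measured by RT-PCR, 6-FAM labelling, HpaI digestion and capillary electrophoresis; bidirectional fit versus DMSO baseline, serving as background control.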

[9] = ATG_TCF_b_cat_CIS: Attagene CIS-FACTORIAL HepG2 Assay for human T-Cell-Factor with beta-catenin (TCF/b-cat) (AID 2282965); settings: HepG2 TCF/beta-catenin cis-reporter transcription, actives raise or lower the signal
How it was run: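 Measured: reporter mRNA in HepG2 transiently transfected with cis-promoter reporter units, 24 h after chemical addition. Fitting was bidirectional, DMSO as negative control.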

[10] = ATG_TAL_CIS: Attagene CIS-FACTORIAL HepG2 Assay for human TAL Basal Promoter (AID 2282966); settings: HepG2 Attagene cis-factorial TAL promoter reporter; actives raise or lower the signal;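 further: background control endpoint measuring basal TAL promoter reporter mRNA not a specific factor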
How it was run: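 HepG2, transient MRTU transfection, 24 h compound exposure; RNA → oligo(dT) RT → PCR → 6-FAM primer extension → HpaI digest → CE fluorescence. Bidirectional curve fit vs DMSO. Background-control readout.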

[11] = ATG_TGFb_CIS: Attagene CIS-FACTORIAL HepG2 Assay for human Transforming Growth Factor (TGF) (AID 2282967); settings: HepG2 Attagene CIS TGFb reporter, mRNA transcription; actives raise or lower the signal
How it was run: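 HepG2 cells transiently transfected with cis-promoter-driven multiplexed reporter units; 24 h compound exposure. Reporter mRNA measured by RT-PCR, 6-FAM labeling, HpaI digestion and capillary electrophoresis; bidirectional fit versus DMSO baseline.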

[12] = ATG_VDRE_CIS: Attagene CIS-FACTORIAL HepG2 Assay for human Vitamin D Receptor Element (VDRE) (AID 2282968); settings: HepG2 VDRE cis-reporter transcription, actives raise or lower the signal
How it was run: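 Measures endogenous factor activity through cis-element-driven reporter transcripts in transiently transfected HepG2. Cells are treated 24 h; reporter mRNA is quantified by RT-PCR and capillary electrophoresis; fitting is bidirectional.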

[13] = biological target: Steroid hormone receptor ERR1 (Homo sapiens) (UniProt P11474); test: ATG_ERRa_TRANS: Attagene TRANS-FACTORIAL HepG2 Assay for human Estrogen-Related Receptor alpha (ERRa) (AID 2282971; active means hit-call score of the fitted dose curve at least 0.9, where 1 is the maximum); settings: HepG2 Attagene TRANS reporter, ERRa transactivation
How it was run: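 Transfected HepG2, 24 h dosing, ERRa-Gal4 chimera driving GAL4-UAS reporter. Readout: reporter mRNA via RT-PCR plus capillary electrophoresis (fluorescence). Positive direction vs DMSO control.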

[14] = biological target: X-box-binding protein 1 (Homo sapiens) (UniProt P17861); test: ATG_Xbp1_CIS: Attagene CIS-FACTORIAL HepG2 Assay for human X-box Binding Protein 1 (XBP1) (AID 2282972); settings: HepG2 XBP1 cis-element reporter, Attagene multiplex; actives raise or lower the signal
How it was run: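 Changes in reporter transcript abundance, read by RT-PCR and capillary electrophoresis, reflect endogenous transcription factor activity. Transfected HepG2 cells received compound for 24 hours; DMSO defined baseline for bidirectional analysis.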

[15] = biological target: Estrogen receptor (Homo sapiens) (UniProt P03372); test: ATG_ERa_TRANS: Attagene TRANS-FACTORIAL HepG2 Assay for human Estrogen Receptor alpha (ERa) (AID 2282970; active means hit-call score of the fitted dose curve at least 0.9, where 1 is the maximum); settings: HepG2 Attagene TRANS ERa GAL4 reporter, mRNA
How it was run: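 Reporter mRNA induction after 24 hours, detected by fluorescent RT-PCR and capillary electrophoresis, gives the read-out. Cells are HepG2 transiently transfected with GAL4-UAS reporter transcription units responding to chimeric NR-Gal4. Activity is taken as gain of signal over DMSO baseline.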

[16] = biological target: Nuclear receptor subfamily 1 group I member 3 (Homo sapiens) (UniProt Q14994); test: ATG_CAR_TRANS: Attagene TRANS-FACTORIAL HepG2 Assay for human Constitutive Androstane Receptor (CAR) (AID 2282969; active means hit-call score of the fitted dose curve at least 0.9, where 1 is the maximum;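 further: activators raise reporter mRNA above DMSO so AC50 marks induction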); settings: HepG2 Attagene TRANS-FACTORIAL CAR reporter
How it was run: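 Signal is reporter mRNA induction relative to DMSO, measured 24 h after dosing by RT-PCR with fluorescent primer extension and capillary electrophoresis. Human HepG2 liver cells carried transiently transfected chimeric NR-Gal4/GAL4-UAS reporter constructs.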

[17] = ATG_M_19_TRANS: Attagene TRANS-FACTORIAL HepG2 Assay for M19 Transcription Factor (Internal Marker) (AID 2282974; active means hit-call score of the fitted dose curve at least 0.9, where 1 is the maximum); settings: HepG2 Attagene TRANS-FACTORIAL M19 internal marker reporter
How it was run: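 Cells: human HepG2, transiently transfected with multiplexed reporter transcription units. Exposure: 24 h. Detection: RT-PCR of reporter mRNA with capillary electrophoresis. Analysis: gain-of-signal vs DMSO.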

[18] = ATG_GAL4_TRANS: Attagene TRANS-FACTORIAL HepG2 Assay for GAL4 (Internal Marker) (AID 2282976; active means hit-call score of the fitted dose curve at least 0.9, where 1 is the maximum); settings: HepG2 Attagene TRANS GAL4 internal marker reporter
How it was run: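 RT-PCR/capillary electrophoresis readout of reporter mRNA. HepG2, transient MRTU transfection (GAL4-UAS reporters), 24 h compound exposure. Background-control endpoint, positive direction vs DMSO baseline.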

Measured: AC50

Chain of Transcription factor Sp1 (Homo sapiens) (P08047 whole entry, looked up): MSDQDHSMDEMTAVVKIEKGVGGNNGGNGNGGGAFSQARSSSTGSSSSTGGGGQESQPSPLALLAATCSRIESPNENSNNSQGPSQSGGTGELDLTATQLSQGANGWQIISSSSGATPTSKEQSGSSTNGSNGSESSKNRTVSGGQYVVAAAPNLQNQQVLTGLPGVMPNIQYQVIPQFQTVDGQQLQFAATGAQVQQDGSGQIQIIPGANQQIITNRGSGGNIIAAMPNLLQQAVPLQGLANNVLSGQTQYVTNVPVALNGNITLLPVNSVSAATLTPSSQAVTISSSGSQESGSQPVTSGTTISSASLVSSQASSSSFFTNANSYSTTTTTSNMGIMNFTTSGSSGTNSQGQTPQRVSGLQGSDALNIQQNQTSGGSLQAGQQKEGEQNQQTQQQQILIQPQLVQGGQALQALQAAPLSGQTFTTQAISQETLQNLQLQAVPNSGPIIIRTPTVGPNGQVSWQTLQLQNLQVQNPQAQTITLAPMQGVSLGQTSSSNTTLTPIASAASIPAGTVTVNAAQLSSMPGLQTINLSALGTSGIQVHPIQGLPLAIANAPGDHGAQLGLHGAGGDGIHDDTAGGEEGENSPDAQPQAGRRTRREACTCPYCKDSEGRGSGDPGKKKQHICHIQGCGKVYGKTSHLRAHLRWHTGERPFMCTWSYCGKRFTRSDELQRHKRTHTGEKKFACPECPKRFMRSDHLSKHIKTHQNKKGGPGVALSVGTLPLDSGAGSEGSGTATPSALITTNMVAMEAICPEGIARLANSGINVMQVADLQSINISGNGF
Chain of Steroid hormone receptor ERR1 (Homo sapiens) (P11474 whole entry, looked up, the tested form may be a part): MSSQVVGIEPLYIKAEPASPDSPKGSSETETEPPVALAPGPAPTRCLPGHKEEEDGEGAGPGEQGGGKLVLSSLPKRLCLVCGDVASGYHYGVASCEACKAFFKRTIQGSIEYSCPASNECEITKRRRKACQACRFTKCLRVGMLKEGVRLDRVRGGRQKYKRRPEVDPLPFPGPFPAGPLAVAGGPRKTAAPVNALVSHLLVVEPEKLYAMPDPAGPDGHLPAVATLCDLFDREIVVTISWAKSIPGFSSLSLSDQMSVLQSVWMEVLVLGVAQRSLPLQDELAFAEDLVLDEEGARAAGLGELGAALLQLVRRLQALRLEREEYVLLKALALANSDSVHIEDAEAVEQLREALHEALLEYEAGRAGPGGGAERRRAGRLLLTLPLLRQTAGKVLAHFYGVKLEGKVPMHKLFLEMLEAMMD
Chain of X-box-binding protein 1 (Homo sapiens) (P17861 whole entry, looked up): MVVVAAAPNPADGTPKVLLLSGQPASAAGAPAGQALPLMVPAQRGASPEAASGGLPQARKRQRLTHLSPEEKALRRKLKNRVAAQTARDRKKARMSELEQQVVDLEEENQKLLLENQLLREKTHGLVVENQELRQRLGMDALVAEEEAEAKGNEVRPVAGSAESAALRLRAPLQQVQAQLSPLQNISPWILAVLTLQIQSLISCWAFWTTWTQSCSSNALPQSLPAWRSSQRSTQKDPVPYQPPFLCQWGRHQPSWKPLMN
Chain of Signal transducer and activator of transcription 3 (Homo sapiens) (P40763 whole entry, looked up): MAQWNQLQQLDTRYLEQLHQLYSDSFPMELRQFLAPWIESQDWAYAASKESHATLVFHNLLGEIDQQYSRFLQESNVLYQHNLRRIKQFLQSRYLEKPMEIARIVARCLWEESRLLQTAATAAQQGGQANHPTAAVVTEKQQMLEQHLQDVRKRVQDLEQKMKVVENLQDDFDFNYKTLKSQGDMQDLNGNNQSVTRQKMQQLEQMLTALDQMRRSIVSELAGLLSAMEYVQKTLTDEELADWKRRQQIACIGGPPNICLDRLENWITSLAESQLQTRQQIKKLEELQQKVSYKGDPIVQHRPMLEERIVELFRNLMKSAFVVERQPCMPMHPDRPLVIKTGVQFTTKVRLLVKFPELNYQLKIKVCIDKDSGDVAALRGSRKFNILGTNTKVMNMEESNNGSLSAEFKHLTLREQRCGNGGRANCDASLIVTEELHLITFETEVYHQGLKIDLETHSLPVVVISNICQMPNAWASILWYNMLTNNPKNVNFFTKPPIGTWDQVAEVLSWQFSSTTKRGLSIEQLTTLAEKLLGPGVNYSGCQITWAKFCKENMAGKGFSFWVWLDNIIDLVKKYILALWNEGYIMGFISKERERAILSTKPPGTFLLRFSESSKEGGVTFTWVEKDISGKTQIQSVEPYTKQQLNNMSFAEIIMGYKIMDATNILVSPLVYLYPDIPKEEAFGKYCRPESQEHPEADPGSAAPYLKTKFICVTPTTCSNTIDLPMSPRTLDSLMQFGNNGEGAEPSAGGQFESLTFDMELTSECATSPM
Chain of Estrogen receptor (Homo sapiens) (P03372 whole entry, looked up, the tested form may be a part): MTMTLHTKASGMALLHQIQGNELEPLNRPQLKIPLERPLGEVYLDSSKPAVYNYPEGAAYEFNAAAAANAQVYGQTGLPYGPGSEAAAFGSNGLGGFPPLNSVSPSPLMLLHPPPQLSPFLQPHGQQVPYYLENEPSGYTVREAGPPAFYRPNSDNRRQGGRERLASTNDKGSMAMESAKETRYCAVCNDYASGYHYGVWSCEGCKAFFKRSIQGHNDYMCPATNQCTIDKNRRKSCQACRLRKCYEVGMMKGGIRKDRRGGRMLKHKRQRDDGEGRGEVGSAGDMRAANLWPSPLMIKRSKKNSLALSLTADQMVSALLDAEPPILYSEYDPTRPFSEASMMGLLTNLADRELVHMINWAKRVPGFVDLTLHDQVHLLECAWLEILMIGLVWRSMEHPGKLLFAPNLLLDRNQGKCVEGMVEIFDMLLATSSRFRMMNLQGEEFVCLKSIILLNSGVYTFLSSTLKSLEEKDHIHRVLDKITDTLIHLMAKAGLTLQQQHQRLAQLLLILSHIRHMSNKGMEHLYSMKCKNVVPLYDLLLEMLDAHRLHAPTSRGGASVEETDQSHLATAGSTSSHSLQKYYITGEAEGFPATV
Chain of Nuclear receptor subfamily 1 group I member 3 (Homo sapiens) (Q14994 whole entry, looked up, the tested form may be a part): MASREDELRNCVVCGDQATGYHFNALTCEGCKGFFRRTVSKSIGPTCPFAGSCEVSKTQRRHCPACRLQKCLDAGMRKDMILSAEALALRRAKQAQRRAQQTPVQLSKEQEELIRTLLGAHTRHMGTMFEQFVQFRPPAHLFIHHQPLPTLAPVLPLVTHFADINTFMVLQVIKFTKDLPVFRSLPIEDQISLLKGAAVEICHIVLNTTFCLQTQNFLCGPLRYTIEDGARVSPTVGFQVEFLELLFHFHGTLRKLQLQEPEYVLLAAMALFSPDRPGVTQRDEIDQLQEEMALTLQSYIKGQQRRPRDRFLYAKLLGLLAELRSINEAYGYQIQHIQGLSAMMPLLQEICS

O=C1C=CC(=O)N1c1cccc(N2C(=O)C=CC2=O)c1
inactive: [1] | [2] | [3] | [4] | [5] | [6] | [7] | [8] | [9] | [10] | [11] | [12] | [13] | [14]

CC(C)(O)C(=O)c1ccccc1
active: [1] 36.2 µM
inactive: [2] | [3] | [4] | [5] | [6] | [7] | [8] | [9] | [10] | [11] | [12] | [15] | [13] | [14]

CCN(CC)CC
active: [4] 18.3 µM
inactive: [1] | [2] | [3] | [4] | [5] | [6] | [7] | [8] | [9] | [10] | [11] | [16] | [15] | [14] | [17] | [18]

CCCCCCc1ccc(N)cc1
active: [9] 5.73 µM
inactive: [1] | [2] | [3] | [4] | [5] | [6] | [7] | [8] | [10] | [11] | [12] | [16] | [13] | [14]

NCCN
active: [1] 164 µM
inactive: [1] | [2] | [3] | [4] | [5] | [6] | [7] | [9] | [10] | [11] | [15] | [14] | [17] | [18]

Cc1cc(C(C)(C)C)c(O)c(C(C)(C)C)c1
active: [1] 8.81 µM and 603 nM | [2] 11.9 µM | [5] 52.3 µM and 97 µM | [6] 33.4 µM and 60 µM | [14] 33.4 µM and 89.6 µM
inactive: [2] | [4] | [7] | [8] | [9] | [10] | [11]

Cc1ccc(C(=O)c2ccccc2)cc1
inactive: [2] | [3] | [4] | [5] | [6] | [7] | [8] | [9] | [10] | [11] | [12] | [14] | [17] | [18]
active: [1] 30.4 µM | [15] 27.8 µM

COC(=O)CC(C(C)=O)C(=O)OC (centres undefined)
inactive: [1] | [2] | [3] | [4] | [5] | [6] | [7] | [8] | [9] | [10] | [11] | [12] | [15] | [14] | [17]
